Laboratory results as given in PubChem BioAssay (EPA / NIEHS).
Calls of active or inactive are those of the source. The calls were made as follows: active = hit-call score of the fitted dose curve at least 0.9, where 1 is the maximum; inactive = score below 0.9.

Each compound was assayed against PGR (gene 5241) (UniProt P06401) (assay: TOX21_PR_LUC_Followup_Agonist: Tox21 HEK293 Progesterone Receptor (PR) Agonism Luciferase Follow-Up Assay (AID 2283937)).
Source text: TOX21_PR_LUC_Followup is a secondary assay for specificity for the TOX21_PR_BLA_Agonist assay. To differentiate true PR agonists from cytotoxic substances, this follow up assay is multiplexed with a cell viability assay.TOX21_PR_LUC_Followup_Agonist is one of one assay component(s) measured or calculated from the TOX21_PR_LUC_Followup assay. It is designed to make measurements of luciferase induction, a form of inducible reporter, as detected with bioluminescence signals by CellTiter-Glo Luciferase-coupled ATP quantitation technologyData from the assay component TOX21_PR_LUC_Followup_Agonist was analyzed into 1 assay endpoint. This assay endpoint, TOX21_PR_LUC_Followup_Agonist, was analyzed in the positive analysis fitting direction relative to DMSO as the negative control and baseline of activity. Using a type of inducible reporter, gain-of-signal activity can be used to understand changes in the reporter gene as they relate to the gene NR3C3. Furthermore, this assay endpoint can be referred to as a primary readout, because the performed assay has only produced 1 assay endpoint. To generalize the intended target to other relatable targets, this assay endpoint is annotated to the nuclear receptor target family, where the subfamily is steroidal.
Quality Control Precautions: Maintain cells below 85-90% confluence in culture medium. For assay purpose, the cells should be cultured in assay medium with 10% charcoal stripped FBS for 5 days with alternate day medium changed to fresh medium. Especially while in assay culture, the cells should not reach more than 85% confluence as they would become harder to detach if they reach over confluence.Assay Protocol: HEK293-PR-A-luc cells were dispensed at 3,000 cells/5 uL/well of culture medium into white wall/solid-bottom 1536-well plates using a Multidrop Combi (ThermoFisher Scientific, Waltham, MA) dispenser. After the assay plates were incubated at 37C and […] for 5 h, 23 nL of compounds dissolved in DMSO, positive controls or DMSO only was transferred to the assay plate by a Pintool station (Kalypsys, San Diego, CA). The plates were incubated at 37C and […] for 16 h. Then 4 uL of ONE-Glo reagent (Promega, Madison, WI) was added to each plate using a BioRAPTR Flying Reagent Dispenser (FRD) workstation (Beckman Coulter, Indianapolis, IN, USA) and luminescence was quantified on a ViewLux (PerkinElmer, Shelton, CT) plate reader after 30 min incubation at room temperature.

Sequence of PGR (gene 5241) (P06401 whole entry, looked up): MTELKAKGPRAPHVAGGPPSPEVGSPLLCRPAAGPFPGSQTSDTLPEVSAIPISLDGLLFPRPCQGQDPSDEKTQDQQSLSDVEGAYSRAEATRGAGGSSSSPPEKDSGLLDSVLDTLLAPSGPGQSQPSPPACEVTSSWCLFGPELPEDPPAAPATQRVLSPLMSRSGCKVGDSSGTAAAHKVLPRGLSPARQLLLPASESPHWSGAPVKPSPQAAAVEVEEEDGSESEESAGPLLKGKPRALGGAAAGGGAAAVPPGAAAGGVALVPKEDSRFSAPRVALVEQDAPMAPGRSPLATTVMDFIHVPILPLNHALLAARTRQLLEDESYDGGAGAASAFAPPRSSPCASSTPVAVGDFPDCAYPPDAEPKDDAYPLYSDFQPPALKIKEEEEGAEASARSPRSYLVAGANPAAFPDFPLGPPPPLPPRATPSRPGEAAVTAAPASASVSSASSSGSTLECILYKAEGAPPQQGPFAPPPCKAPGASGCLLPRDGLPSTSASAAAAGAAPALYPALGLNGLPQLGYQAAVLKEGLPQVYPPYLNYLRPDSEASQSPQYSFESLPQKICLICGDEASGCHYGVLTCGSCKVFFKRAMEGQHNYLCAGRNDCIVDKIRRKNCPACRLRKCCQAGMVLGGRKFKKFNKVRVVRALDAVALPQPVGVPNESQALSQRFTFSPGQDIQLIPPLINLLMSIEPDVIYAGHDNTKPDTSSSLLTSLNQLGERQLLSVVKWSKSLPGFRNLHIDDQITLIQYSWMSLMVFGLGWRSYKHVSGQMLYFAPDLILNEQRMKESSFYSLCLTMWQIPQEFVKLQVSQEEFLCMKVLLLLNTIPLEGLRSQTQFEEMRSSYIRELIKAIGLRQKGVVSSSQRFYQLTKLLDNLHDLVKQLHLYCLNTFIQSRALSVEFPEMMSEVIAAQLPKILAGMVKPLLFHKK

| SMILES | outcome | AC50 |
| --- | --- | --- |
| Clc1ccc2c(c1)Nc1ccccc1S2 | inactive | – |
| CC1(C)OC(=O)Nc2ccc(Br)cc21 | inactive | – |
| COC(=O)[C@@H]1CC2=CC(=O)CC[C@]2(C)[C@@]23O[C@@H]2C[C@@]2(C)[C@@H](CC[C@@]24CCC(=O)O4)[C@H]13 | inactive | – |
| CCC(=O)Oc1ccc2c(c1)CC[C@@H]1[C@@H]2CC[C@@]2(C)[C@H]1C[C@@H](OC(=O)CC)[C@@H]2OC(=O)CC | – | 16800 nM (active) |
| CC(=O)O[C@H]1CC[C@@]2(C)C(=CC[C@@H]3[C@@H]2CC[C@]2(C)C(C(C)=O)=CC[C@@H]32)C1 | inactive | – |
| C[C@@H]1C[C@H]2[C@@H]3CCC4=CC(=O)C=C[C@]4(C)[C@@]3(F)[C@@H](O)C[C@]2(C)[C@@]1(O)C(=O)COC(=O)c1ccncc1 | – | 510 nM (active) |
| COC(=O)C1=C(C)NC(C)=C(C(=O)OC(C)C)C1c1cccc2nonc12 (stereo unspecified) | inactive | – |
| C/C=C(/C(=C/C)c1ccc(OC(C)=O)cc1)c1ccc(OC(C)=O)cc1 | inactive | – |
| CCOC(=O)C1=C(C)NC(C)=C(C(=O)OC)C1c1cccc(Cl)c1Cl (stereo unspecified) | inactive | – |
| CN1CC[C@H](c2c(O)cc(O)c3c(=O)cc(-c4ccccc4Cl)oc23)[C@H](O)C1 | inactive | – |
| CCCOc1ccc2c(c1)CC[C@@H]1[C@@H]2CC[C@]2(C)C(OC)CC[C@@H]12 (stereo partly specified) | inactive | – |
| CCCC(=O)OCOC(=O)C1=C(C)NC(C)=C(C(=O)OC)C1c1cccc(Cl)c1Cl (stereo unspecified) | inactive | – |
| CN1CCN(C2=Nc3cc(F)ccc3Cc3ccccc32)CC1 | inactive | – |
| CCC(=O)O[C@]1(C(=O)COC)[C@@H](C)C[C@H]2[C@@H]3CCC4=CC(=O)C=C[C@]4(C)C3(F)[C@@H](O)C[C@@]21C (stereo partly specified) | – | 6.7 nM (active) |
| C[C@@H]1CC(=O)NN=C1c1ccc(NN=C(C#N)C#N)cc1 | inactive | – |
| CC(=O)O[C@@H]1CC2C3CCc4cc(OC(=O)c5ccccc5)ccc4C3CCC2(C)[C@H]1OC(C)=O (stereo partly specified) | – | 20100 nM (active) |
| CCN(CC)CC(=O)OCC(=O)[C@@]1(O)CC[C@H]2[C@@H]3CCC4=CC(=O)CC[C@]4(C)[C@H]3[C@@H](O)C[C@@]21C | – | 1470 nM (active) |
| C[C@]12CCC(=O)C=C1CC[C@@H]1[C@@H]2[C@@H](O)C[C@@]2(C)[C@H]1CC[C@]2(O)C(=O)CO | – | 1300 nM (active) |
| CC(=O)OCC(=O)[C@@]1(O)CC[C@H]2[C@@H]3CCC4=CC(=O)CC[C@]4(C)[C@H]3C(=O)C[C@@]21C | inactive | – |
| CC(C)(C)C(O)/C=C/c1ccc2c(c1)OCO2 (stereo unspecified) | inactive | – |
| CC(=O)OCC(=O)[C@H]1CC[C@H]2[C@@H]3CCC4=CC(=O)CC[C@]4(C)[C@H]3CC[C@]12C | – | 29.7 nM (active) |
